Reference: PubChem BioAssay AID1159580 (chemical genetic matrix, 2015)
Several values for one entry are separate records, joined by “and”; a condition that tells them apart may be missing. Equal entries are not always repeated. Screen size: about 5,500 compounds; about 2,000 (36%) were called active. About 18% were inconclusive and are not listed. No stated cut-off is given here; in the data, active means normalized growth mostly below about 0.91 (no sharp cut-off); inconclusive means no clear call, values can overlap the other calls; inactive means mostly above about 0.92. The list shows a part of the results.

Test: chemical genetic growth profiling, strain panel (AID 1159580);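 further: tested at 20 µM; growth read once vehicle control cultures reached saturation at 30 °C; 1 = growth at the plate median or of vehicle wells; lower values mean less growth of the strain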
Details: growth OD

Measured: normalized growth

CCN(CC)CCNC(=O)c1cc(Cl)c(N)cc1OC
inactive: S. cerevisiae deletion strains, locus YJR075W, strain HOC1, hits give low values 0.998 | S. cerevisiae deletion strains, locus YKL009W, strain mrt4, hits give low values 1.01 | S. cerevisiae deletion strains, locus YKL068W, hits give low values 1.01 | S. cerevisiae deletion strains, locus YKL085W, strain MDH1 (second series), hits give low values 1 | S. cerevisiae deletion strains, locus YKL085W, strain MDH1, hits give low values 1 | S. cerevisiae deletion strains, locus YKL160W, strain elf1, hits give low values 0.97 | S. cerevisiae deletion strains, locus YKL190W, strain CNB1, hits give low values 1.02 | S. cerevisiae deletion strains, locus YKR001C, strain vps1, hits give low values 1 | S. cerevisiae deletion strains, locus YKR026C, strain gcn3, hits give low values 0.996 | S. cerevisiae deletion strains, locus YKR091W, strain srl3, hits give low values 0.972 | S. cerevisiae deletion strains, locus YLL001W, strain dnm1, hits give low values 0.921 | S. cerevisiae deletion strains, locus YLL026W, hits give low values 0.977 | S. cerevisiae deletion strains, locus YLL041C, strain sdh2, hits give low values 0.991 | S. cerevisiae deletion strains, locus YLR027C, strain aat2, hits give low values 0.983 | S. cerevisiae deletion strains, locus YLR039C, strain RIC1, hits give low values 0.996 | S. cerevisiae deletion strains, locus YLR058C, strain SHM2, hits give low values 1.01 | S. cerevisiae deletion strains, locus YLR102C, strain apc9, hits give low values 0.992 | S. cerevisiae deletion strains, locus YLR113W, strain HOG1, hits give low values 1.06 | S. cerevisiae deletion strains, locus YLR221C, strain rsa3, hits give low values 0.961 | S. cerevisiae deletion strains, locus YLR258W, strain gsy2, hits give low values 0.997 | S. cerevisiae deletion strains, locus YLR262C, strain YPT6 (second series), hits give low values 0.977 | S. cerevisiae deletion strains, locus YLR262C, strain YPT6, hits give low values 1.05 | S. cerevisiae deletion strains, locus YLR268W, strain sec22, hits give low values 0.963 | S. cerevisiae deletion strains, locus YLR320W, strain mms22, hits give low values 0.962 | S. cerevisiae deletion strains, locus YLR330W, strain CHS5, hits give low values 1 | S. cerevisiae deletion strains, locus YLR342W, strain FKS1 (second series), hits give low values 0.995 | S. cerevisiae deletion strains, locus YLR342W, strain FKS1, hits give low values 0.983 | S. cerevisiae deletion strains, locus YLR357W, strain rsc2, hits give low values 0.965 | S. cerevisiae deletion strains, locus YLR370C, strain arc18, hits give low values 0.973 | S. cerevisiae deletion strains, locus YLR371W, strain rom2, hits give low values 0.995 | S. cerevisiae deletion strains, locus YLR384C, strain iki3, hits give low values 0.976 | S. cerevisiae deletion strains, locus YLR418C, strain cdc73, hits give low values 0.976 | S. cerevisiae deletion strains, locus YML016C, strain PPZ1, hits give low values 1.01 | S. cerevisiae deletion strains, locus YML032C, strain rad52, hits give low values 0.987 | S. cerevisiae deletion strains, locus YML120C, strain ndi1, hits give low values 0.945 | S. cerevisiae deletion strains, locus YML124C, strain tub3, hits give low values 1 | S. cerevisiae deletion strains, locus YMR058W, strain fet3, hits give low values 0.983 | S. cerevisiae deletion strains, locus YMR078C, strain ctf18, hits give low values 0.994 | S. cerevisiae deletion strains, locus YMR125W, strain sto1, hits give low values 0.951 | S. cerevisiae deletion strains, locus YMR129W, hits give low values 0.995 | S. cerevisiae deletion strains, locus YMR205C, strain PFK2, hits give low values 0.954 | S. cerevisiae deletion strains, locus YMR223W, strain ubp8, hits give low values 0.997 | S. cerevisiae deletion strains, locus YMR231W, strain pep5, hits give low values 0.992 | S. cerevisiae deletion strains, locus YMR263W, strain SAP30, hits give low values 1.01 and 1 | S. cerevisiae deletion strains, locus YMR307W, strain GAS1, hits give low values 1.01 | S. cerevisiae deletion strains, locus YNL067W, strain RPL9B, hits give low values 1 | S. cerevisiae deletion strains, locus YNL071W, strain lat1, hits give low values 0.984 | S. cerevisiae deletion strains, locus YNL128W, strain TEP1, hits give low values 1.03 | S. cerevisiae deletion strains, locus YNL153C, strain GIM3, hits give low values 0.996 and 0.998 | S. cerevisiae deletion strains, locus YNL175C, strain NOP13, hits give low values 1 | S. cerevisiae deletion strains, locus YNL183C, strain NPR1, hits give low values 0.991 | S. cerevisiae deletion strains, locus YNL197C, strain WHI3, hits give low values 1.02 | S. cerevisiae deletion strains, locus YNL209W, strain ssb2, hits give low values 0.974 | S. cerevisiae deletion strains, locus YNL224C, strain SQS1, hits give low values 1.01 | S. cerevisiae deletion strains, locus YNL233W, strain BNI4, hits give low values 1 | S. cerevisiae deletion strains, locus YNL248C, strain rpa49, hits give low values 0.983 | S. cerevisiae deletion strains, locus YNL250W, strain rad50, hits give low values 0.992 | S. cerevisiae deletion strains, locus YNL271C, strain bni1, hits give low values 1 | S. cerevisiae deletion strains, locus YNL298W, strain CLA4, hits give low values 1 | S. cerevisiae deletion strains, locus YNL307C, strain MCK1, hits give low values 0.992 | S. cerevisiae deletion strains, locus YNL322C, strain KRE1 (second series), hits give low values 0.973 | S. cerevisiae deletion strains, locus YNL322C, strain KRE1, hits give low values 1.01 | S. cerevisiae deletion strains, locus YNR049C, strain mso1, hits give low values 0.962 | S. cerevisiae deletion strains, locus YNR052C, strain pop2, hits give low values 1.01 | S. cerevisiae deletion strains, locus YOL006C, strain TOP1, hits give low values 1.03 | S. cerevisiae deletion strains, locus YOL012C, strain htz1 1.1 | S. cerevisiae deletion strains, locus YOL147C, strain pex11, hits give low values 0.995 | S. cerevisiae deletion strains, locus YOR001W, strain rrp6, hits give low values 1 | S. cerevisiae deletion strains, locus YOR061W, strain CKA2, hits give low values 1 | S. cerevisiae deletion strains, locus YOR069W, strain VPS5, hits give low values 1.01 | S. cerevisiae deletion strains, locus YOR070C, strain gyp1, hits give low values 0.992 | S. cerevisiae deletion strains, locus YOR080W, strain dia2, hits give low values 0.987 | S. cerevisiae deletion strains, locus YOR083W, strain WHI5 (second series), hits give low values 0.999 | S. cerevisiae deletion strains, locus YOR083W, strain WHI5, hits give low values 0.964 | S. cerevisiae deletion strains, locus YOR106W, strain vam3, hits give low values 0.932 | S. cerevisiae deletion strains, locus YOR136W, strain idh2, hits give low values 0.994 | S. cerevisiae deletion strains, locus YOR144C, strain elg1, hits give low values 1 | S. cerevisiae deletion strains, locus YOR184W, strain ser1, hits give low values 0.986 | S. cerevisiae deletion strains, locus YOR231W, strain MKK1, hits give low values 1.05 | S. cerevisiae deletion strains, locus YOR265W, strain rbl2, hits give low values 0.993 | S. cerevisiae deletion strains, locus YOR270C, strain vph1, hits give low values 0.947 | S. cerevisiae deletion strains, locus YOR290C, strain snf2, hits give low values 0.909 | S. cerevisiae deletion strains, locus YOR316C, strain cot1, hits give low values 0.991 | S. cerevisiae deletion strains, locus YPL051W, strain arl3, hits give low values 0.998 | S. cerevisiae deletion strains, locus YPL055C, strain LGE1, hits give low values 1.02 and 1 | S. cerevisiae deletion strains, locus YPL078C, strain atp4, hits give low values 0.975 | S. cerevisiae deletion strains, locus YPL106C, strain sse1, hits give low values 0.971 | S. cerevisiae deletion strains, locus YPL240C, strain hsp82, hits give low values 0.98 | S. cerevisiae deletion strains, locus YPL241C, strain CIN2, hits give low values 1.01 | S. cerevisiae deletion strains, locus YPL256C, strain CLN2, hits give low values 1.13 | S. cerevisiae deletion strains, locus YPR119W, strain clb2, hits give low values 0.987 | S. cerevisiae deletion strains, locus YPR141C, strain kar3, hits give low values 0.993 | S. cerevisiae deletion strains, locus YPR163C, strain tif3, hits give low values 0.99 | S. cerevisiae deletion strains, locus YPR167C, strain met16, hits give low values 0.992 | S. cerevisiae deletion strains, strain wtn01, hits give low values 0.982 | S. cerevisiae strains, strain wild type, hits give low values 1.01
